Screening data from PubChem BioAssay.
A selection: hits, their analogues and other compounds. The true share with any hit is near 17%.
ClpP mod: qHTS Assay for Activators of ClpP; ATP-dependent Clp protease proteolytic subunit (Bacillus subtilis (strain 168)), P80244; AID 651965, 2013; Potency, µM (top dose mostly 57.5 µM); purified B. subtilis ClpP, FRET peptide cleavage, 20 min; actives 1.9% (n = 340,000); active = well fitted falling curve with a large enough effect; inconclusive = small, poorly fitted or top-dose-only effect; inactive = no such curve, though single readings can be large or run the other way; note: the source files actives as falling curves though it sought activators and does not explain the sign; nearly all actives have a fitted effect of over 65% in size
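Buffer: 100 mM Tris/HCl pH8, 100 mM KCl, 0.05% low protease BSA, 2.5% glycerol, 0.01% Tween-20. ClpP 10 microg/mL final; 20 min RT; delta FRET normalized to ADEP and DMSO controls.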
TDP1 inh: blocks human tyrosyl-DNA phosphodiesterase 1 | AID 485290 | Q9NUW8 | actives 0.28% (n = 350,000) | recombinant TDP1, AlphaScreen DNA substrate cleavage | Potency, µM (top dose mostly 130 µM), hits mostly inhibitors; note: nearly all actives have a fitted effect of over 40% in size
Target sequence (Q9NUW8 whole entry, looked up): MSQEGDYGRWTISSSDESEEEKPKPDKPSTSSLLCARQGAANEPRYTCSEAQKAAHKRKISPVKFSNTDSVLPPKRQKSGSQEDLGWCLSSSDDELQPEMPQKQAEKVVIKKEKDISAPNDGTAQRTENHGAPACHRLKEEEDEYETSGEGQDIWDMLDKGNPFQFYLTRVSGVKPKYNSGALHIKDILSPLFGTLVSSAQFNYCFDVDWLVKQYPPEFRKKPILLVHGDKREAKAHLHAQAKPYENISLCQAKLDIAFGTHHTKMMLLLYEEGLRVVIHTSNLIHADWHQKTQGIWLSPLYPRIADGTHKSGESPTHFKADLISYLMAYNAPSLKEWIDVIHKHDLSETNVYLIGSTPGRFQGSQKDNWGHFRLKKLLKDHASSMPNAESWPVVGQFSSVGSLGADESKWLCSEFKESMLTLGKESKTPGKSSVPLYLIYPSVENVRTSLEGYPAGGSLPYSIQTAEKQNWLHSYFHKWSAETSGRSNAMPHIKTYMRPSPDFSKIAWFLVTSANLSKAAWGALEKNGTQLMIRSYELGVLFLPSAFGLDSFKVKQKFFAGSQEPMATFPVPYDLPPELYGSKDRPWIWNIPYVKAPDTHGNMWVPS
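E. coli-derived human Tdp1, 1 nM final. Cpd preinc 15 min RT; substrate 15 nM final, 5 min RT; AS bead mix 10 ug/ml final, 10 min RT. Signal loss = tyrosine-FITC cleavage. No-enzyme wells = max signal.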
TDP1 cell noCPT: qHTS for Inhibitors of human tyrosyl-DNA phosphodiesterase 1 (TDP1): qHTS in cells in absence of CPT; Potency, µM (series often up to 46.2 µM), usual class: inhibitors; DT40 Tdp1-/- hTDP1 cells, no CPT, ATP luminescence, 48 h; actives 15% (n = 420,000); AID 686978, 2013; note: nearly all actives have a fitted effect of over 55% in size
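No-CPT arm: Tdp1-/-;hTDP1 DT40 cells (400/well) plus compounds, incubated ≥48 hr at 37 °C. Readout CellTiter-Glo luminescence.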
TDP1 cell CPT: growth inhibition of DT40 Tdp1-/-;hTDP1 cells with camptothecin (screen for TDP1 inhibitors); chicken DT40 Tdp1-/-;hTDP1 cells + 20 nM CPT, ATP luminescence, 48 h; Potency, µM (titrated, usually from 46.2 µM), usual class: inhibitors; actives 12% (n = 420,000); AID 686979; note: nearly all actives have a fitted effect of over 55% in size
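Cell growth measured by CellTiter-Glo luminescence after a minimum 48 h, 37 C compound exposure with 20 nM CPT in Tdp1-knockout DT40 cells stably expressing hTDP1, seeded 400/well; qHTS titration format.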
Numbers stand for hits; [ ] = another dose, or the depositor's remark. Unless noted, calls come from the whole dose curve; as a rule, active = well fitted curve in the direction sought with a large enough effect; inconclusive = small, poorly fitted or top-dose-only effect, or another doubt; inactive = no such curve, though single readings can be large; an effect the other way counts as inactive or inconclusive.

Screening COc1ccc(C(=O)NCc2nc(-c3cccc(C)c3)no2)cc1OC returned ClpP mod inactive, TDP1 inh inactive, TDP1 cell noCPT 16µM and TDP1 cell CPT inconclusive.
For N#CCCn1c(=O)c(-c2ccc(Cl)cc2)nc2cnc(N3CCNCC3)nc21 the results were TDP1 cell noCPT inconclusive and TDP1 cell CPT 7.3µM.
For C/C(Cn1nc([N+](=O)[O-])cc1C)=N\NC(=O)c1ccc(C(C)(C)C)cc1 the results were ClpP mod inactive, TDP1 inh inactive, TDP1 cell noCPT inactive and TDP1 cell CPT inactive.
CC(=O)Oc1oc(-c2ccccc2)nc1/C=N/c1ccccn1 was read as ClpP mod inactive, TDP1 inh inactive, TDP1 cell noCPT 20.6µM and TDP1 cell CPT 16.4µM.
For Cc1cc(C)nc(NC(=NCCc2c[nH]c3ccccc23)NC(=O)c2ccco2)n1 the results were ClpP mod inactive, TDP1 inh inactive, TDP1 cell noCPT 10.3µM and TDP1 cell CPT 20.6µM.
Screening CCOc1ccc2nc(C)cc(Nc3ccc(N4CCOCC4)cc3)c2c1 returned TDP1 inh inactive.
For COC(=O)Cc1c(C)c2ccc(OC3CCCCC3=O)c(C)c2oc1=O (stereo unspecified) the results were ClpP mod inactive, TDP1 cell noCPT 18µM and TDP1 cell CPT inconclusive.
`CC1(C)OC(=O)C2=C(C[C@@H](C3CCCCC3)O[C@H]2c2ccccc2)O1` gave ClpP mod inactive, TDP1 cell noCPT 16.4µM and TDP1 cell CPT inconclusive.
N#Cc1cnn2c(=O)[nH]cnc12 was read as ClpP mod inactive, TDP1 cell noCPT inactive and TDP1 cell CPT inactive.
Screening C/C(Cl)=C\Cn1c(Nc2ccccc2)nc2c1c(=O)n(C)c(=O)n2C returned ClpP mod inactive, TDP1 inh inactive, TDP1 cell noCPT inconclusive and TDP1 cell CPT 11µM.
`Fc1ccccc1N1CCN(c2ncnc3onc(-c4cccc(Cl)c4)c23)CC1` gave ClpP mod inconclusive, TDP1 inh inactive, TDP1 cell noCPT inconclusive and TDP1 cell CPT inconclusive.
`CCC(=O)N(Cc1cc2cc(OC)ccc2[nH]c1=O)c1ccc(C)cc1` gave TDP1 cell noCPT 10µM and TDP1 cell CPT inconclusive.
Screening CSCC[C@H](NC(=O)OC(C)(C)C)C(=O)N1CCC(C(=O)N[C@@H](C)C(=O)NCc2ccc(F)cc2)CC1 returned ClpP mod inactive, TDP1 cell noCPT inactive and TDP1 cell CPT inactive.
COc1ccc(CNC(=O)C2CCCN(C(=O)Nc3ccc(OC)cc3)C2)cc1 (stereo unspecified) was read as TDP1 inh inactive, TDP1 cell noCPT inactive and TDP1 cell CPT inactive.
For Cc1ccc(CNC(=O)CC2(CC3=NS(=O)(=O)c4ccccc4N3)CCCC2)cc1 the results were ClpP mod inactive, TDP1 cell noCPT inconclusive and TDP1 cell CPT inconclusive.
`CN(Cc1nnc(-c2ccc(F)cc2)o1)c1ccccc1` gave TDP1 cell noCPT inactive and TDP1 cell CPT inactive.
Screening COc1ccc(CCN(C)C2CCCN(S(=O)(=O)c3ccccc3)C2)cc1OC (stereo unspecified) returned ClpP mod inactive, TDP1 inh inactive, TDP1 cell noCPT inactive and TDP1 cell CPT inactive.
`CN1/C(=C\C=N\NC(=O)c2ccc(O)cc2)C(C)(C)c2ccccc21` gave ClpP mod inactive, TDP1 inh inactive, TDP1 cell noCPT 18µM and TDP1 cell CPT 21µM.
For CCN(c1ccccc1)S(=O)(=O)c1ccc(N2CCN(c3ccc(O)cc3)CC2)nc1 the results were ClpP mod inactive, TDP1 inh inactive, TDP1 cell noCPT 15µM and TDP1 cell CPT inconclusive.
`CC(C)CSCC1OC(n2cnc3c(N)nccc32)C(O)C1O` (stereo unspecified) gave ClpP mod inactive, TDP1 cell noCPT 20.6µM and TDP1 cell CPT inconclusive.
`CCc1nn(C(C)C(=O)NCc2ccc(Cl)cc2)c(=O)c2cc3occc3n12` (stereo unspecified) gave ClpP mod inactive, TDP1 inh inactive, TDP1 cell noCPT inactive and TDP1 cell CPT inconclusive.
